Compound activity as filed in PubChem.
An excerpt weighted towards active compounds, which were near 5.7% of everything screened.
KB-3-1 cytotox – qHTS assay for MDR1-selective chemotherapeutics: Primary screen using the parental adenocarcinoma cell KB-3-1; KB-3-1 viability, CellTiter-Glo ATP luminescence, 72 h; Potency, µM (top dose mostly 46.1 µM), most hits filed as cytotoxic; 1.4% of 400,000 active; note: nearly all actives have a fitted effect of over 60% in size
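72 h, 37 °C compound treatment of KB-3-1 parental cells; CellTiter-Glo added, 10 min, luminescence read. Data corrected against DMSO-only plates and normalized before curve fitting.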
HT1080 IDH1KD tx – qHTS for induction of synthetic lethality in tumor cells producing 2HG: qHTS for the HT-1080-IDH1KD cell line; HT-1080 IDH1 knockdown viability, ATP luminescence, 48 h; Potency, µM (series often up to 46.1 µM), inactives show top-dose activity, negative = toxicity, most hits filed as cytotoxic; 2% of 360,000 active;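 note: 0% = DMSO wells and -100% = cell-free medium wells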
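HT-1080-IDH1KD cells (IDH1 knocked down), 750/well in RPMI with 5% FBS, treated with compound 48 h at 37 degrees C. Viability by CellTiter-Glo luminescence, normalised to DMSO and no-cell wells; concentration-response curves classed.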
HT1080NT lethal – qHTS for induction of synthetic lethality in tumor cells producing 2HG: qHTS for the HT-1080-NT fibrosarcoma cell line. HT-1080-NT fibrosarcoma viability, CellTiter-Glo ATP luminescence, 48 h. Potency, µM (doses to about 46.1 µM), without a hit: top-dose activity, negative = less viability, hits mostly cytotoxic. 1.6% of 360,000 active. AID 686970, 2013;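 note: NT is the 2HG producing partner of a matched IDH1 knockdown line; 0% = DMSO-treated cells and -100% = media-only wells without cells; nearly all actives have a fitted effect of over 55% in size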
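HT-1080-NT; 750 cells/well; 5% FBS RPMI; 48 h compound, 37 degrees C; CellTiter-Glo luminescence; curve fitting and curve-class assignment.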
KB-V1 MDR tox – qHTS assay for MDR1-selective chemotherapeutics: Primary screen using the drug-selected MDR subline cells KB-V1; KB-V1 MDR cells viability, CellTiter-Glo, 72 h; Potency, µM (top dose mostly 46.1 µM), usual class: cytotoxic; 3.4% of 400,000 active; AID 1347076, 2019; note: nearly all actives have a fitted effect of over 60% in size
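KB-V1 MDR subline cells in DMEM (phenol-red free, 10% FBS) exposed to compounds in qHTS concentration series for 72 h at 37 degrees C. Viability read by CellTiter-Glo luminescence; concentration-effect curves fitted after normalization and correction.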
* marks the source's active call; other numbers are inactive results; i = inactive; ? = inconclusive; / = no result shown; ! = a repeat was not active. Calls come from the whole dose curve; as a rule, active = well fitted curve in the direction sought with a large enough effect; inconclusive = small, poorly fitted or top-dose-only effect, or another doubt; inactive = no such curve, though single readings can be large; an effect the other way counts as inactive or inconclusive. Unless noted, % is set by controls: 0 for no effect and ±100 for the full control effect; potency is the fitted concentration of half-maximal effect.

SMILES	KB-3-1 cytotox	HT1080 IDH1KD tx	HT1080NT lethal	KB-V1 MDR tox
CC(=O)Nc1ccc(-c2ccnc3c2CC(C(=O)Nc2ccccc2)O3)cc1 (configuration not stated)	21µM*	18µM*	?	?
O=C(Nc1ccccc1)c1cnc(N2CCCCC2)c2ccccc12	i	/	/	i
CCn1c(COc2ccccc2)nnc1SCC(=O)Nc1cc(C)ccc1OC	i	-24%	8%	15µM*
COC(=O)c1ccc2nc(-c3ccc(C)cc3)c(Cc3ccsc3)n2c1	?	-6%	1%	?
CCOC(=O)c1c(C)[nH]c(C)c1C(=O)COC(=O)/C=C/c1cccc(Cl)c1	i	12%	5%	?
CCOc1cc(-c2c(C)c(CC)nc(N)c2C#N)ccc1O	?	?	-27%	18µM*
C=CCn1c(C)cc(C(=O)CSc2nnc(NCc3ccccc3)s2)c1C	13µM*	?	?	10µM*
Cc1ccc(NC(=O)CCS(=O)(=O)c2ccc(Br)s2)c(Br)c1	i	/	/	i
N#Cc1ccccc1OC1=NS(=O)(=O)c2ccccc21	i	/	/	i
CCc1ccc(NC(=O)c2cc3ccccn3n2)cc1	15µM*	/	/	?
CC(=N/O)/C(C)=N\NC(=O)c1ccccn1	i	-13%	-7%	i
O=C1c2[nH]nc(-c3ccccc3O)c2C(c2cccc(Cl)c2)N1Cc1ccco1 (configuration not stated)	?	?	?	15µM*
Oc1ccc(Nc2nc(N3CCCC3)c3ccccc3n2)cc1	9.2µM*	?	?	i
O=C(c1ccc2c(c1)C(=O)N(CCCO)C2=O)c1ccc2c(c1)C(=O)N(CCCO)C2=O	i	-1%	-5%	i
Cc1ccc(C(=O)NNc2ncnc3c2cnn3C)cc1	i	1%	15%	i
Cc1cccc(N2CCN(c3nc4ccccc4n4cnnc34)CC2)c1C	i	-1%	1%	i
CCSc1nnc(NC(=O)CSc2nc3c(c(=O)n2CC)SC(C)C3)s1 (configuration not stated)	6.5µM*	3%	2%	2.6µM*
CCN(CC)S(=O)(=O)c1ccc(C(=O)NCCSc2c(-c3ccc(OC)cc3)[nH]c3ccccc23)cc1	i	/	/	i
CNC(=O)CC1C(=O)N(c2ccc(Cl)cc2)C(=S)N1NC(=O)c1cccc(F)c1 (configuration not stated)	i	15%	0%	i
O=C(NCc1cccs1)C1Cc2c(-c3ccc(Cl)cc3)ccnc2O1 (configuration not stated)	2.1µM*	2.1µM*	?	?
CC(=O)C1CCN(c2ncc(-c3cccc(N(C)C)c3)s2)CC1	i	/	/	i
Cc1ccc(-c2nnc(SCC(=O)N/N=C/c3c(C)nn(-c4ccccc4)c3C)n2-c2ccc(C)cc2)cc1	?	-26%	-24%	21µM*
CCOC(=O)c1c(NC(=S)N2CCN(C)CC2)sc2c1CCN(C(=O)OCC)C2	i	18µM*	21µM*	i
O=C(Cc1ccc(Cl)cc1)Nc1cccc(-c2nnc(-c3ccco3)o2)c1	?	?	?	0.58µM*
Cc1cccc(-n2ncc3c(NNC(=O)c4ccccc4Cl)ncnc32)c1	i	/	/	?
SMILES	KB-3-1 cytotox	HT1080 IDH1KD tx	HT1080NT lethal	KB-V1 MDR tox
COCC(C)n1c(C)cc(C(=O)CSc2nc3ccccc3c(=O)[nH]2)c1C (configuration not stated)	21µM*	?	?	2.6µM*
CCN1CCN(C(=O)c2cnn(-c3ccc(F)cc3F)c2C2CCN(C(=O)OC(C)(C)C)CC2)CC1	i	/	/	i
CN(C)c1nc(C=C(C#N)C#N)c(Cl)n1-c1ccc(F)cc1	?	4.6µM*	7.3µM*	?
CC(=O)OC1c2c(ccc3ccc(=O)oc23)OC(C)(C)C1OC(=O)CC(C)C (configuration not stated)	i	-4%	-6%	12µM*
COc1ccc(/C=C\C(=O)c2c(O)ccc3c(C)cc(=O)oc23)cc1	23µM*	?	?	?
CCCNC(=O)C1CCN(S(=O)(=O)c2ccc3c(c2)CCCN3C(C)=O)CC1	i	/	/	i
Cc1ccc(-n2ncc3c(SCc4cccnc4)ncnc32)c(C)c1	i	?	?	5.8µM*
O=C(CSC1=Nc2ccccc2C2=NC(Cc3ccccc3)C(=O)N12)Nc1cccc(Cl)c1 (configuration not stated)	i	/	/	i
CCc1ccc(/C=C/C(=O)C2C(=O)c3ccccc3C2=O)cc1	i	?	?	i
CCOc1ccc2c(c1)OC1(CCC(C)C1)CC2=O (configuration not stated)	i	-6%	-14%	i
COc1cc(C2Nc3ccccc3-c3nnc(SCc4ccc(C)cc4)nc3O2)cc(OC)c1O (configuration not stated)	i	/	/	i
O=S(=O)(c1ccc(Cl)cc1)c1nc(-c2cccc(Br)c2)oc1NCc1ccccc1	?	/	/	16µM*
COc1ccc(-c2noc(CN(C)S(=O)(=O)c3ccc(Cl)cc3)n2)cc1OC	?	-27%	-15%	7.3µM*
CC(C)c1nnc(NC(=O)c2nc(SCc3ccc(F)cc3)ncc2Cl)s1	i	/	/	i
Cc1ccc(NS(=O)(=O)c2c(C)nc3sc(C)c(C)n3c2=O)cc1F	i	/	/	i
COc1ccc2c(c1)c(C(=O)CN(C)C)c(C)n2C	?	/	/	i
CC(=O)Nc1ccc(NC(=O)C2Cc3c(-c4cccc(NC(C)=O)c4)ccnc3O2)cc1 (configuration not stated)	i	23%	0%	i
COc1ccccc1-n1cnc2cc(NCc3ccco3)ccc21	0.58µM*	?	5.2µM*	2.6µM*
CCOC(=O)c1c(C)[nH]c(C)c1S(=O)(=O)N1CCCC(C(=O)Nc2ccc(F)cc2F)C1 (configuration not stated)	i	/	/	i
CCCCNc1nc(Oc2ccc(=O)n(-c3ccccc3)n2)nc(N(CC)CC)n1	i	/	/	i
Cc1ccccc1N1CCN(C2=NC(=O)/C(=C\c3cccs3)S2)CC1	?	?	?	i
Cc1c(C(=O)Nc2nccs2)sc2nc(-c3cccs3)cc(C(F)(F)F)c12	9.2µM*	?	?	?
CN(C)S(=O)(=O)c1ccc(Cl)c(NC(=O)CN2CCN(Cc3ccc4c(c3)OCO4)CC2)c1	?	-3%	0%	15µM*
CCOc1ccccc1NC(=O)CSc1nnnn1-c1ccccc1	i	-13%	-10%	9.2µM*
c1ccc(CCc2nn3c(Cn4cnc5ccccc54)nnc3s2)cc1	?	?	-21%	18µM*
